Most compounds without a hit are left out; they make up all but 19% or so of the library.
HepG2 viability – HepG2 cytotoxicity, counter-screen for TGF-b inhibitors | HepG2 CAGA-GFP viability, ATP luminescence, 18 h | Potency, µM (titrated, usually from 46.1 µM), for the others: at the highest dose activity change, negative = cytotoxicity, most hits filed as cytotoxic | 410,000 tested, 0.76% active; note: potency is the fitted concentration of half-maximal effect
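HepG2 CAGA-GFP cells (1000/well, DMEM with 1% FBS) received compound, then TGF-beta at 500 pg/mL final, and were incubated 18 hours at 37 degrees C. Viability was read by CellTiter-Glo luminescence. Media-only wells were set as complete cell-killing and DMSO as no toxicity.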
TDP1 cell CPT – growth inhibition of DT40 Tdp1-/-;hTDP1 cells with camptothecin (screen for TDP1 inhibitors). 420,000 tested, 12% active. chicken DT40 Tdp1-/-;hTDP1 cells + 20 nM CPT, ATP luminescence, 48 h. Potency, µM (series often up to 46.2 µM), for the others: top-dose activity change, negative = growth inhibition, hits mostly inhibitors. AID 686979; note: potency is the fitted concentration of half-maximal effect; % is set by controls: 0 for no effect and ±100 for the full control effect; nearly all actives have a fitted effect of over 55% in size
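Chicken DT40 Tdp1-/- cells stably complemented with human TDP1 were seeded at 400 cells/well in medium containing 20 nM camptothecin, exposed to pin-transferred compounds, and grown at 37 °C for at least 48 hr. Viability was read as ATP luminescence.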
IL-1B inflam inh – blocks inflammasome-driven IL-1 beta release; THP-1 LPS/ATP IL-1B secretion, AlphaLISA, 16 h; active compounds read low; activity change, % at 57.5 µM; 360,000 tested, 4.7% active; in the data active = activity change below about -50%; inconclusive = mostly about -30% to -49%; note: % is set by controls: 0 for no effect and ±100 for the full control effect
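Secreted IL-1B measured by AlphaLISA bead assay after 16 h compound exposure of THP-1 cells; compounds (final up to 57.5 uM) added 1 h before LPS (250 ng/mL) and ATP (1.25 mM) stimulation; lower signal means less secretion.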
TGFb inhibitor – TGF-b pathway inhibition; HepG2 CAGA-GFP TGF-b/SMAD3 reporter, GFP fluorescence, 18 h; TGF-beta stimulated, 500 pg/mL final; Potency, µM (highest dose often 46.1 µM), inactives show at the top dose activity, negative = inhibition, most hits filed as inhibitors; 410,000 tested, 1.2% active; AID 588855; note: potency is the fitted concentration of half-maximal effect; % is set by controls: 0 for no effect and ±100 for the full control effect; nearly all actives have a fitted effect of over 65% in size
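Read-out: total well GFP (ex488/em500-530) summed from mean per-cell fluorescence. Cells: HEPG2 CAGA-GFP, 1% FBS DMEM, 18 h at 37 degrees C with 500 pg/mL final TGF-beta. Unstimulated wells served as the full-inhibition control; stimulated DMSO wells = 0%.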
ASM inhibitor – human S-ASM enzyme inhibition. placental ASM, HMU-PC fluorogenic substrate, 60 min. 340,000 tested, 0.006% active. AID 504937. Potency, µM (series often up to 57.5 µM), without a hit: at the top dose activity change, negative = inhibition, usual class: inhibitors. P17405; note: potency is the fitted concentration of half-maximal effect
Target sequence (P17405 47-631 limits assumed): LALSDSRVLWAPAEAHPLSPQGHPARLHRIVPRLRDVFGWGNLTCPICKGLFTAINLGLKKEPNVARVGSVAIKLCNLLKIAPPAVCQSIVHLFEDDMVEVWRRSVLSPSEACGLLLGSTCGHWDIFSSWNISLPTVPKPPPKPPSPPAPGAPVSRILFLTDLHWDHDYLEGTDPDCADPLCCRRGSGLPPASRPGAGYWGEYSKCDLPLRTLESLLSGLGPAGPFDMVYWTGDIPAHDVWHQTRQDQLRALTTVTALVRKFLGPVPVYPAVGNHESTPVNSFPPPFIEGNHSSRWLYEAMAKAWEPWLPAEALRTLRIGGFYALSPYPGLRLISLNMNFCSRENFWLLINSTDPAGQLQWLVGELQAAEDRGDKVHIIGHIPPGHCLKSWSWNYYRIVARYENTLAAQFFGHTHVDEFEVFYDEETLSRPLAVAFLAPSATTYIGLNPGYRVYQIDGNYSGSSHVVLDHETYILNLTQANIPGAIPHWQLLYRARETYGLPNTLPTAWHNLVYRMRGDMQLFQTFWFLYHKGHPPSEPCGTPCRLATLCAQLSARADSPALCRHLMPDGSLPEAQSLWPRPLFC
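Steps: dispense placental human ASM, pin compound, wait 10 min at room temperature, add HMU-PC0 substrate at 9 uM final, incubate 60 min at 37 °C, add stop solution raising pH to 10, read fluorescence.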
DT40 TDP1 no CPT – qHTS for Inhibitors of human tyrosyl-DNA phosphodiesterase 1 (TDP1): qHTS in cells in absence of CPT; DT40 Tdp1-/- hTDP1 cells, no CPT, ATP luminescence, 48 h; Potency, µM (titrated, usually from 46.2 µM), for inactives: at the top dose activity change, negative = growth inhibition, usual class: inhibitors; 420,000 tested, 15% active; note: potency is the fitted concentration of half-maximal effect; % is set by controls: 0 for no effect and ±100 for the full control effect; nearly all actives have a fitted effect of over 55% in size
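Camptothecin absent (DMSO only). Human TDP1-complemented DT40 knockout cells, 400 cells/well, 37 °C for minimum 48 hr; ATP measured via CellTiter-Glo, 30 min dark incubation, luminescence.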
* = called active by the depositor; i = inactive; ? = inconclusive; . = no result shown; [ ] = remark or other dose. Unless noted, calls come from the whole dose curve; as a rule, active = well fitted curve in the direction sought with a large enough effect; inconclusive = small, poorly fitted or top-dose-only effect, or another doubt; inactive = no such curve, though single readings can be large; an effect the other way counts as inactive or inconclusive.

SMILES	HepG2 viability	TDP1 cell CPT	IL-1B inflam inh	TGFb inhibitor	ASM inhibitor	DT40 TDP1 no CPT
O=C(NCC1CC1)c1onc(CSc2nc3ccccc3[nH]2)c1C(=O)NCC1CC1	-58.8%	20.6µM*	-12.2	-6.4%	-7.2%	?
COc1ccc(C2C(C#N)=C(SCC(=O)Nc3ccc(C)cc3)NC3=C2C(=O)CC(C)(C)C3)cc1 (stereo not given)	-6.9%	23.1µM*	-56.6*	?	148.2%	16.4µM*
NCCCC[C@H]1CN=C(N)N1CC1CCCCC1	3.7%	-13.8%	-0.7	-1.0%	-1.0%	-2.9%
CC1(C(=O)NS(=O)(=O)c2cccs2)CCN1C(=O)c1cccc(F)c1 (stereo not given)	10.8%	-2.0%	9.6	4.4%	.	5.8%
COc1ccc(OC)c(NC(=O)CSC2=NN3CCCC(=O)N=C3S2)c1	-4.5%	?	32.9	-8.6%	3.6%	?
COc1ccc(CCNC(=O)c2ccc(SC)cc2OC)cc1	-4.1%	-14.2%	?	7.8%	-0.9%	?
Cc1ccc2c(CC(=O)N3CCOc4ccc(CN5C[C@@H](C)O[C@@H](C)C5)cc4C3)cc(=O)oc2c1	.	21.1%[9.04 µM]	.	.	.	-14.5%
O=C(NCCc1cccs1)c1ccc(Cn2c(SCc3ccc(F)cc3)nc3cccnc32)cc1	-42.3%	?	.	?	.	20.6µM*
COc1ccc(C(C)C)cc1-c1cncc(NC(C)=O)n1	-2.9%	-26.1%	-95.7*	-0.4%	.	?
CN(C)CC[n+]1ccc(C(=O)c2ccccc2)cc1	-2.1%	4.11µM*	6.6	4.3%	0.4%	2.59µM*
COc1ccc(OC)c(CNC(=O)CCSCc2ccc(F)cc2Cl)c1	-28.1%	-17.7%	-6.6	-17.4%	1.0%	?
Cc1ccc(-c2csc(NC(=O)CN3CCOCC3)n2)cc1	-5.4%	16.4µM*	15.8	?	-17.7%	16.4µM*
NCCNS(=O)(=O)c1cccc2c(Cl)cccc12	.	26.6µM*	.	.	.	26.6µM*
Cc1nnc2n1N=C(c1ccc(F)cc1F)CS2	-7.8%	-5.0%	3.6	8.5%	0.9%	-6.6%
COc1ccc(-n2c(CCc3ccccc3)nnc2SCC(=O)c2ccccc2)cc1	3.0%	?	-79.6*	-7.9%	-11.3%	?
CCC1CN(CCNC(=O)c2cccc(C(=O)OC)c2)Cc2cc(OC)ccc2O1 (stereo not given)	.	4.0%[9.04 µM]	.	.	.	-26.3%
COC(=O)c1cc(NC(=O)CC2SC(=Nc3ccccc3)N(CCc3c[nH]c4ccccc34)C2=O)cc(C(=O)OC)c1 (stereo not given)	-15.6%	16.4µM*	-14.1	-15.7%	?	?
CCOC(=O)c1cc(OC(=O)c2cccc(Cl)c2)n(-c2ccccc2)n1	4.4%	-13.1%	.	-3.2%	.	-6.0%
O=C1c2oc3ccccc3c(=O)c2C(c2cccc(Cl)c2)N1c1ccccn1 (stereo not given)	3.4%	16.8%	.	-5.4%	.	?
CC(=O)Nc1ccc(NC(=O)CC2Nc3cccc4cccc(c34)NC2=O)cc1 (stereo not given)	-4.3%	-15.2%	0.0	0.0%	-7.4%	?
CCN1CCN(Cc2c(O)ccc3c(=O)c(Oc4ccccc4Cl)c(C(F)(F)F)oc23)CC1	-49.3%	?	.	-2.9%	.	20.6µM*
O=C(O)C(F)=C1c2ccccc2-c2ccccc21	24.9%	-15.8%	12.5	-8.2%	11.1%	-12.4%
CCCC(=O)Nc1ccc(C(=O)NNC(=O)c2cccc([N+](=O)[O-])c2)cc1	-0.7%	-3.9%	-3.3	3.7%	-4.6%	-9.6%
CS(=O)(=O)n1nc(-c2ccco2)nc1NCc1ccccc1Cl	-41.2%	?	.	-23.7%	.	18.4µM*
